Bioassay records deposited in PubChem BioAssay by National Center for Advancing Translational Sciences (NCATS).
12-LOX inh: Primary qHTS assay for inhibitors of human arachidonate 12S-lipoxygenase (ALOX12): Round 2; Potency, µM (series often up to 108 µM), without a hit: top-dose activity change, negative = inhibition, most hits filed as inhibitors; actives 1.1% (n = 580,000); Polyunsaturated fatty acid lipoxygenase ALOX12 (Homo sapiens), P18054; AID 1671190, 2021; purified 12hLO, xylenol orange hydroperoxide absorbance
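Purified human 12hLO at 150 nM in 25 mM Hepes, 0.01% Triton X-100, pH 7.0, preincubated 15 min at room temperature with compound. Reaction started with 40 uM arachidonic acid, 30 min at room temperature. Hydroperoxide measured by Fe-xylenol orange, 573/405 nm absorbance ratio.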
Gal4-VP16 FLuc: VP16 counterscreen qHTS for inhibitors of ROR gamma transcriptional activity | Drosophila S2 Gal4-VP16 UAS-luciferase, luminescence, 20 h | Potency, µM (top dose mostly 53.6 µM), for inactives: at the highest dose activity, negative = inhibition, most hits filed as inhibitors | actives 3.5% (n = 310,000) | AID 2546, 2010;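 note: Gal4-VP16 expression switched on by copper sulfate through the metallothionein promoter; nearly all actives have a fitted effect of over 50% in size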
RORgamma inh: qHTS for inhibitors of ROR gamma transcriptional activity; Nuclear receptor ROR-gamma (Mus musculus), P51450; Drosophila S2 Gal4-RORgamma UAS-luciferase reporter, 20 h; Potency, µM (top dose mostly 53.6 µM), inactives show at the top dose activity change, negative = inhibition, most hits filed as inhibitors; actives 5.4% (n = 310,000); AID 2551, 2010; note: nearly all actives have a fitted effect of over 60% in size
Target sequence (P51450 whole entry, looked up, the tested form may be a part): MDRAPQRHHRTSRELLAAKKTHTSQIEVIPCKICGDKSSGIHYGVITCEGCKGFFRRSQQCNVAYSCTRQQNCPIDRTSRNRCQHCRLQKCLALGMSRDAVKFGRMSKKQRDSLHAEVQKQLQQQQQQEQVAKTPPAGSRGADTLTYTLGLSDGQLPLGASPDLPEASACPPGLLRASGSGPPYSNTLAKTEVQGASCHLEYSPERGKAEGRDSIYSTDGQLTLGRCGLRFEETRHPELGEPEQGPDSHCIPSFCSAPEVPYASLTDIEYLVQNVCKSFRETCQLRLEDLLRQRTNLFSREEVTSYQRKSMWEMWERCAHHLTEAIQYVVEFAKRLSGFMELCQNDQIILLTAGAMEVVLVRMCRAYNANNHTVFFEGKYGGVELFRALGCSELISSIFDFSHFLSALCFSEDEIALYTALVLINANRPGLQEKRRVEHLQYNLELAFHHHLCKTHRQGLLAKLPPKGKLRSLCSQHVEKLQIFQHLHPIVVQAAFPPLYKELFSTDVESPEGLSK
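Stable Schneider cell line, Gal4 DNA-binding domain fused to ROR gamma, UAS-luciferase. Cmpd 1 hr RT → CuSO4 700 uM final → 20 hr RT → luciferase reagent 10 min → luminescence.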
DT40 TDP1 CPT: qHTS for Inhibitors of human tyrosyl-DNA phosphodiesterase 1 (TDP1): qHTS in cells in presence of CPT; chicken DT40 Tdp1-/-;hTDP1 cells + 20 nM CPT, ATP luminescence, 48 h; Potency, µM (titrated, usually from 46.2 µM), for inactives: top-dose activity change, negative = growth inhibition, usual class: inhibitors; actives 12% (n = 420,000); AID 686979, 2013; note: nearly all actives have a fitted effect of over 55% in size
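Chicken DT40 Tdp1-/- cells complemented with human TDP1, 400 cells/well, exposed to compounds plus 20 nM camptothecin for at least 48 h at 37 C; viability read as ATP content by CellTiter-Glo luminescence.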
TDP1 cell noCPT: qHTS for Inhibitors of human tyrosyl-DNA phosphodiesterase 1 (TDP1): qHTS in cells in absence of CPT; DT40 Tdp1-/- hTDP1 cells, no CPT, ATP luminescence, 48 h; Potency, µM (series often up to 46.2 µM), for inactives: top-dose activity change, negative = growth inhibition, usual class: inhibitors; actives 15% (n = 420,000); AID 686978, 2013; note: nearly all actives have a fitted effect of over 55% in size
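Readout: luminescence from CellTiter-Glo after 30 min in the dark at RT. Cells: DT40 Tdp1-/- with stable hTDP1, 400/well. Exposure: compounds alone, ≥48 hr, 37 °C.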
ELG1 repair inh: qHTS screen for small molecules that inhibit ELG1-dependent DNA repair in human embryonic kidney (HEK293T) cells expressing luciferase-tagged ELG1. Potency, µM (titrated, usually from 46.1 µM), for inactives: at the highest dose activity change, negative = inhibition, most hits filed as inhibitors. HEK293T ELG1-luciferase reporter, luminescence, 16 h; DNA damage induced by 5-fluorouridine. actives 2.3% (n = 330,000); note: nearly all actives have a fitted effect of over 55% in size
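Luminescence from the luciferase reporter, measured 30 min after ONE-Glo reagent at room temperature, was the read-out. Beforehand, 2,000 cells per well were exposed for 16 hr at 37 °C to 5-fluorouridine together with compound or vehicle.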
* = called active by the depositor; ? = inconclusive; . = not tested or not shown; [ ] = another dose, or the depositor's remark. Most compounds without a hit are left out; they make up all but 15% or so of the library. Calls come from the whole dose curve; as a rule, active = well fitted curve in the direction sought with a large enough effect; inconclusive = small, poorly fitted or top-dose-only effect, or another doubt; inactive = no such curve, though single readings can be large; an effect the other way counts as inactive or inconclusive. % is set by controls: 0 for no effect and ±100 for the full control effect; potency is the fitted concentration of half-maximal effect.

SMILES	12-LOX inh	Gal4-VP16 FLuc	RORgamma inh	DT40 TDP1 CPT	TDP1 cell noCPT	ELG1 repair inh
COc1nc2c(cc1CNC(=O)CC1CC1)C(=O)N(CCc1ccccn1)C2	9%	.	.	.	.	.
CC(=O)OCCCNc1cc(Sc2ccc(Cl)cc2)c2nonc2c1[N+](=O)[O-]	?	-14%	8%	2.1µM*	3.7µM*	-18%
Cc1cc(C(=O)N/N=C/c2ccc([N+](=O)[O-])o2)c(C)o1	?	?	-41%	21µM*	18µM*	?
COCC[C@]1(O)CCN(C(=O)c2ccc(C#N)nc2)C[C@H]1C	34%	.	.	.	.	.
CNc1cc(C)nc(N2C[C@H](NC(=O)C3CCOCC3)[C@@H](C3CC3)C2)n1	37%	.	.	.	.	.
CC1(C)Cc2c(c(N3CCOCC3)nc3sc(C(N)=O)c(N)c23)CO1	-26%	-15%	9%	9%	?	5.2µM*
CN1CCCN(S(=O)(=O)c2ccc3ccccc3c2)CC1	-8%	-15%	12%	-12%	?	13%
O=S(=O)(NCc1ccccc1Cl)c1ccc2c(c1)OCCO2	1%	.	.	.	.	.
FC(F)(F)c1cc(Oc2ccccc2Cl)nc(-c2ccccn2)n1	-10%	-20%	?	?	?	-3%
CCOC(=O)c1ccccc1NC(=O)/C(C#N)=C\c1cc(OC)ccc1O	-8%	.	.	.	.	.
Cc1cc(C)c2c(=O)n(CC(=O)NCCCN3CCN(c4ccccc4F)CC3)sc2n1	.	5µM*	3.5µM*	4.6µM*	3.3µM*	?
COC(=O)[C@@]12CCCCN1[C@H](c1ccc(-c3cc(C(C)=O)cs3)c(OC)c1)[C@H]1C(=O)N(C)C(=O)[C@H]12	-1%	.	.	4.1µM*	2.9µM*	?
O=C1CCc2cc(S(=O)(=O)N3CCC(C(=O)NCc4ccccn4)CC3)ccc2N1	23%	?	13µM*	.	.	8%
O=C(NCC1Cn2cccc2CN1Cc1ccccc1)c1n[nH]c2ccccc12 (configuration not stated)	214%	.	.	.	.	.
CCC(C)Oc1ccc(C(=O)Nc2ccc(CN3CCOCC3)cc2)cc1 (configuration not stated)	?	0%	?	21µM*	15µM*	?
CCC(=O)NC(C)c1cc(Cl)c2ccccc2c1O (configuration not stated)	1%	.	.	.	.	12%
COC(=O)CCNC(=O)CCC1CCCC1	3%	.	.	.	.	.
O=C(O)CSCC(=O)N1CCN(c2ncnc3scc(-c4ccccc4)c23)CC1	-3%	-7%	24%	1%	3%	14%
COC(=O)C1=C(C)N=C2SC=C(CC(=O)NCC3CCCO3)N2C1c1cc(OC)ccc1OC (configuration not stated)	12%	.	.	.	.	.
CCCCC1Cc2[nH]c(=S)[nH]c(=O)c2C(c2cccc3ccccc23)O1 (configuration not stated)	13µM*	.	.	-15%	?	.
COc1ccc(CNC(=O)C[C@@H]2C[C@H]3O[C@H](CNCc4ccccc4Cl)[C@@H](O)[C@H]3O2)cc1	-20%	.	.	.	.	.
COc1ccc(C2=C(C)C(=NCCCN3CCN(c4cc(C)ccc4C)CC3)NS2(=O)=O)cc1	?	.	.	4.6µM*	-103%	.
O=C(Nc1ccc2c(c1)OCCO2)c1ccccn1	-4%	14µM*	7.1µM*	?	?	?
COc1cccc(-n2c(=O)[nH]cc(C(=O)Nc3ccc4c(c3)OCCO4)c2=O)c1	-14%	-6%	?	4.1µM*	-20%	6%
CC1(Cc2ccccc2C#N)C(=O)Nc2ccc(-c3ccccc3)cc21 (configuration not stated)	-1%	.	.	?	?	.
SMILES	12-LOX inh	Gal4-VP16 FLuc	RORgamma inh	DT40 TDP1 CPT	TDP1 cell noCPT	ELG1 repair inh
N[S+](=O)([O-])c1ccc2c(c1)OCCN(Cc1ccccc1Cl)C2	58%[176 µM]	.	.	.	.	.
N#CC1(C(=O)NCC2(c3ccccc3)CCCCC2)CCCCC1	1%	.	.	.	.	.
c1coc(-c2cnc3ccccc3n2)c1	40µM*	.	.	23%	-2%	.
CCOc1ccccc1N(CC)C(=O)Cn1nc(Cc2cccnc2)c2ccccc2c1=O	-7%	.	.	.	.	.
CCN(CC)Cc1ccc2cc(COC(=O)Nc3ccc(C(=O)NO)cc3)ccc2c1	15µM*	.	.	.	.	.
COc1ccccc1OCCN1C(=O)C2(SC(NC(C)=O)=NN2C(C)=O)c2ccccc21 (configuration not stated)	30%	.	.	.	.	.
Cc1cc(C)c(NC(=O)c2nn(C(C)C)c(=O)c3ccccc23)c(Cl)c1	9%	.	.	.	.	.
CN(C(=O)/C=C/c1ccc([N+](=O)[O-])s1)c1ccccc1	-14%	?	?	10µM*	5.2µM*	?
CCCCNCCCOc1cccc(Cl)c1Cl	-12%	-1%	-15%	15µM*	?	26%
Cc1ccc(CN2C(=O)N/C(=C\c3cccn3-c3cccc(C(=O)O)c3)C2=O)cc1	?	-6%	?	8.2µM*	7.3µM*	-5%
CN1CCN(c2ccc(NC(=O)COc3ccc4ccccc4c3)cc2)CC1	?	?	-8%	?	?	?
O=C(NCC1(COc2ccccc2)C[C@@H](O)[C@@H](O)C1)C1CCOCC1 (some centres not stated)	63%[176 µM]	.	.	.	.	.
CC(C)Cn1c(=O)c2sccc2n2c(CCCC(=O)NCCc3ccccc3)nnc12	-10%	.	.	?	?	.
O=C1OCC2=C1C(c1ccccc1)NC(=O)N2CC(=O)N1CCOCC1 (configuration not stated)	4%	.	.	.	.	.
CCn1c(=O)c2sccc2n2c(CCC(=O)NCc3ccc(Cl)cc3)nnc12	-13%	.	.	?	21µM*	.
C=CCc1ccccc1OCC(O)CN1CCN(CCN2C(=O)c3cccc4cccc(c34)C2=O)CC1 (configuration not stated)	?	11µM*	-97%	?	?	21µM*
CCN(CC)c1ccc(NC(=O)c2sc3nc(-c4ccccc4)cn3c2C)cc1	?	.	.	3.7µM*	5.2µM*	.
CSc1ncnc2c1ncn2CCCNCc1cccc2ccccc12	0%	.	.	-17%	?	.
COC1CCOC2(CCN(C(=O)c3cccc(C)c3)CC2)C1 (configuration not stated)	44%	.	.	.	.	.
COc1ccc(NC(=S)NCc2ccc3c(c2)OCO3)cc1	?	?	13µM*	5%	?	-11%
